From PubChem
Only some compounds are listed: those with a hit (about 19% of all), similar ones and a draw of the others.
IL-1B inflam inh: inflammasome signaling inhibition, IL-1 beta readout; AID 743279; hit rate 4.7% among 360,000; THP-1 LPS/ATP IL-1B secretion, AlphaLISA, 16 h; active compounds read low; activity change, % at 57.5 µM; in the data active = activity change below about -50%; inconclusive = mostly about -30% to -49%
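Secreted IL-1B measured by AlphaLISA bead assay after 16 h compound exposure of THP-1 cells; compounds (final up to 57.5 uM) added 1 h before LPS (250 ng/mL) and ATP (1.25 mM) stimulation; lower signal means less secretion.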
TDP1 cell noCPT: qHTS for Inhibitors of human tyrosyl-DNA phosphodiesterase 1 (TDP1): qHTS in cells in absence of CPT; hit rate 15% among 420,000; Potency, µM (highest dose often 46.2 µM), for the others: at the top dose activity change, negative = growth inhibition, most hits filed as inhibitors; AID 686978, 2013; DT40 Tdp1-/- hTDP1 cells, no CPT, ATP luminescence, 48 h; also: potency is read from the fitted curve at half-maximal effect; nearly all actives have a fitted effect of over 55% in size
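A cellular qHTS used chicken DT40 cells lacking endogenous Tdp1 but carrying stably transfected human TDP1. Compounds were applied without camptothecin, and cell growth kinetics were judged by ATP-dependent luminescence after ≥48 hr.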
HT1080NT lethal: kills 2HG-producing HT-1080-NT fibrosarcoma cells | Potency, µM (doses to about 46.1 µM), for inactives: at the top dose activity, negative = less viability, usual class: cytotoxic | hit rate 1.6% among 360,000 | HT-1080-NT fibrosarcoma viability, CellTiter-Glo ATP luminescence, 48 h | AID 686970;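 also: NT is the 2HG producing partner of a matched IDH1 knockdown line; potency is read from the fitted curve at half-maximal effect; 0% = DMSO-treated cells and -100% = media-only wells without cells; nearly all actives have a fitted effect of over 55% in size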
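Viability by CellTiter-Glo luminescence after 48 h compound exposure at 37C of HT-1080-NT cells (750/well, RPMI, 5% FBS). % activity scaled between DMSO wells and medium-only wells, then curve-fitted and categorized by curve class.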
HT1080 IDH1KD tx: kills HT-1080 cells with IDH1 knockdown; HT-1080 IDH1 knockdown viability, ATP luminescence, 48 h; Potency, µM (highest dose often 46.1 µM), for inactives: at the top dose activity, negative = toxicity, hits mostly cytotoxic; hit rate 2% among 360,000;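 also: potency is read from the fitted curve at half-maximal effect; 0% = DMSO wells and -100% = cell-free medium wells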
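CellTiter-Glo luminescence after 48 h compound exposure at 37 degrees C of IDH1-knockdown HT-1080 cells in 5% FBS RPMI. %Activity scaled between DMSO wells and cell-free media wells, with curves fitted and assigned curve classes.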
TDP1 cell CPT: DT40-hTDP1 cell growth loss with CPT | chicken DT40 Tdp1-/-;hTDP1 cells + 20 nM CPT, ATP luminescence, 48 h | Potency, µM (highest dose often 46.2 µM), inactives show at the highest dose activity change, negative = growth inhibition, usual class: inhibitors | hit rate 12% among 420,000 | AID 686979; also: potency is read from the fitted curve at half-maximal effect; nearly all actives have a fitted effect of over 55% in size
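Chicken DT40 Tdp1-/- cells complemented with human TDP1, 400 cells/well, exposed to compounds plus 20 nM camptothecin for at least 48 h at 37 C; viability read as ATP content by CellTiter-Glo luminescence.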
* hit, by the source's call; ? = inconclusive; . = no result given. Unless noted, calls follow the shape of the dose curve; as a rule, active = well fitted curve in the direction sought with a large enough effect; inconclusive = small, poorly fitted or top-dose-only effect, or another doubt; inactive = no such curve, though single readings can be large; an effect the other way counts as inactive or inconclusive. Unless noted, % is scaled to controls: 0 for no effect and ±100 for the full control effect.

SMILES | IL-1B inflam inh | TDP1 cell noCPT | HT1080NT lethal | HT1080 IDH1KD tx | TDP1 cell CPT
COc1ccc2oc(-c3ccc(C)c(NC(=O)c4ccc5c(c4)OCCO5)c3)nc2c1 | . | 16µM* | . | . | ?
COc1cc(C(=O)Nc2ccc(-c3nnc(-c4ccco4)o3)cc2)cc(OC)c1OC | -4 | ? | -1% | 5% | ?
Cc1occc1-c1nnc(SCC(=O)NCCc2ccccc2)n1Cc1ccccc1 | ? | 21µM* | -18% | -10% | ?
Cc1cc(C2=NNC(=NC3CC3)SC2)c(C)n1Cc1ccco1 | 6 | 8.2µM* | 7.3µM* | 7.3µM* | 16µM*
Cc1ccc(NS(=O)(=O)c2ccc3c(c2)CCN3C(=O)C2CC2)c(C)c1 | . | 21µM* | . | . | ?
Cc1ccccc1C(=O)Nn1cnc2ccccc2c1=O | 43 | -22% | -17% | -23% | 0%
COc1ccccc1OCC(=O)Nc1cccc(C(=O)N2CCOCC2)c1 | 8 | -5% | 18% | 7% | -14%
COc1ccc(NC(=O)c2c(C)oc3ccc(O)c(CN4CCC(C)CC4)c23)cc1 | . | 15µM* | . | . | 10µM*
CCc1ccc(NC(=O)C(CC)n2c(=O)c(-c3ccccc3NC(C)=O)nc3ccccc32)cc1 (centres undefined) | . | 23µM* | . | . | 23µM*
CC(C)CCN1CCN(Cc2ccc(N3CCNC3=O)cc2)CC1CCO (centres undefined) | -2 | -11% | -1% | -3% | -3%
CC1CCc2nc(NC(=O)C3CC3)sc2C1 (centres undefined) | 15 | -20% | 0% | -1% | -12%
O=C1Cc2ccccc2C(=O)N1 | 107 | 1.2µM* | 7% | 5% | 1.5µM*
CCOC(=O)c1ccc(O)c(-n2cc3c(c2-c2ccccc2)c(=O)n(C)c(=O)n3C)c1 | 23 | 15µM* | 1% | -2% | ?
Cc1ccc(-c2noc(-c3ccc(N4CCCCC4)c([N+](=O)[O-])c3)n2)cc1 | . | 21µM* | . | . | ?
COc1ccccc1-c1csc(C(O)c2ccc(F)c(F)c2)n1 (centres undefined) | -9 | -32% | ? | ? | -26%
Cc1ccc(Nc2nnc(SCC(=O)Nc3cccnc3Cl)s2)cc1C | ? | ? | -12% | ? | ?
CC(=O)Oc1ccc(C2=NN(c3ccccc3)C(c3ccccc3)C2)cc1 (centres undefined) | 15 | -6% | 16µM* | ? | 9%
COc1ccc(CCC(=O)Nc2cccc(S(=O)(=O)N3CCOCC3)c2)cc1OC | -11 | ? | 8% | -5% | 15µM*
COc1ccc(CNC(=O)N2CCN(c3cccc(Cl)c3)CC2)cc1OC | -16 | ? | 5% | -5% | ?
CN1C(=O)c2cccc(NCCCN3C(=O)c4ccccc4C3=O)c2C1=O | 8 | -8% | -11% | 4% | ?
Cn1cc(S(=O)(=O)N2CCCCCC2)cc1C(=O)Nc1ccc(Cl)c(C(F)(F)F)c1 | . | -26% | . | . | 0%
Cc1ccc(NC(=S)NNC(=O)CCn2cc(C)cn2)cc1 | 21 | -10% | 2.8µM* | 6.3µM* | -1%
CCCc1ncc(CN2CCC(C(=O)Nc3cccc(-c4cscn4)c3)CC2)cn1 | -8 | 29µM* | -13% | -13% | ?
CCc1ccc(NC(=O)Cn2c(=O)n(-c3ccccc3C)c(=O)c3c2c2cc(OC)ccc2n3C)cc1 | . | -27% | . | . | ?
